Assay outcomes as filed in PubChem.
Tau fibril FP: blocks human tau fibril formation measured by polarization; Potency, µM (top dose mostly 57.7 µM), for the others: top-dose activity, negative = inhibition, hits mostly inhibitors; AID 1468; K18 P301L tau heparin fibrillization, Alexa594 FP, 6 h; P10636; hit rate 0.39% among 280,000; further: potency means the concentration at half of the fitted maximal effect; nearly all actives have a fitted effect of over 55% in size
Target sequence (P10636 561-689 P618L limits assumed): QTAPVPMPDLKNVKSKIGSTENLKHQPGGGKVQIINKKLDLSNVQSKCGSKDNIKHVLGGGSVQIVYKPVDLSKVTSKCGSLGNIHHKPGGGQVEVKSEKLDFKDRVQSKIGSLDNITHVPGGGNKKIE
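Human tau K18 […] P301L fragment, 15 uM unlabeled plus 0.24 uM Alexa 594-labeled tau (final), with compound and 20 uM heparin in 100 mM sodium acetate pH 7; 6 hr at 37 C, then Alexa 594 FP read.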
Sfp PPTase inh: Sfp phosphopantetheinyl transferase inhibition. Q9F4F7. Biochemical Sfp PPTase activity, qHTS. Potency, µM, inactives show largest response in the series, negative = inhibition, most hits filed as inhibitors. hit rate 3.5% among 310,000. AID 1490;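 further: the enzyme is Sfp with the accession as filed and its product quenches rhodamine fluorescence; potency means the concentration at half of the fitted maximal effect; 0% = enzyme reaction without inhibitor and -100% = no enzyme wells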
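Reaction rates are the 30-min fluorescence difference (ex 525, em 598 nm) in wells containing 15 nM Sfp, 5 uM rhodamine-CoA and 12.5 uM BHQ-2-YbbR at pH 7.6 with 10 mM MgCl2.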
Tau fluor cs: counter-screen for tau fibril formation inhibitors | tau K18 P301L Alexa594 fluorescence, heparin fibrillization | Potency, µM (doses to about 57.7 µM), for inactives: at the top dose activity change, negative = decrease | hit rate 0.93% among 280,000 | AID 1463; further: potency means the concentration at half of the fitted maximal effect; nearly all actives have a fitted effect of over 55% in size
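Human tau K18 P301L (15 uM unlabeled, 0.24 uM Alexa 594-labeled) in 100 mM sodium acetate pH 7 with 20 uM heparin, 6 hr at 37 C. ThT 30 uM added, 1 hr ambient; Alexa 594 FP and total fluorescence read at 555/632 nm.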
G9a block: G9a (human) methyltransferase inhibition; Q96KQ7; G9a H3K9 monomethylation, AlphaScreen, 2 h; Potency, µM (titrated, usually from 102 µM), for the others: top-dose activity, negative = inhibition, usual class: inhibitors; hit rate 8.8% among 350,000; further: potency means the concentration at half of the fitted maximal effect; nearly all actives have a fitted effect of over 75% in size
Target sequence (Q96KQ7 913-1193 limits assumed): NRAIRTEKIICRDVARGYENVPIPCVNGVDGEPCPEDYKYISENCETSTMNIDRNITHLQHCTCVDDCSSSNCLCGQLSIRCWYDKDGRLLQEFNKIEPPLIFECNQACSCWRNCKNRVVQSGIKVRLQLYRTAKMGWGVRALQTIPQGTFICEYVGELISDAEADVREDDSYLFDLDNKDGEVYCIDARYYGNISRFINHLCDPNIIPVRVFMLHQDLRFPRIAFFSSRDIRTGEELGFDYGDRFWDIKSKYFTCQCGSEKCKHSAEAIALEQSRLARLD
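G9a (20 nM) preincubated 15 min RT with compounds, then 500 nM biotinylated H3K9 peptide and 20 uM SAM added; 2 h RT reaction. Monomethyl-H3K9 product detected by AlphaScreen with anti-H3K9me1 antibody, streptavidin donor and anti-rabbit IgG acceptor beads.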
Tau ThT inhib: blocks human tau fibril formation measured by thioflavin T; P10636; Potency, µM (highest dose often 57.4 µM), without a hit: at the highest dose activity, negative = inhibition, hits mostly inhibitors; hit rate 2.1% among 270,000; AID 1460; recombinant tau K18 P301L (four-repeat tau fragment), heparin-induced fibrillization, ThT fluorescence; further: potency means the concentration at half of the fitted maximal effect; nearly all actives have a fitted effect of over 55% in size
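In this qHTS, human K18 P301L tau is incubated with compound and heparin for 6 hr at 37 C, and Thioflavin T fluorescence then reports fibril load.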
FBPA coupling cs: coupling enzyme interference in Giardia aldolase counter-screen; coupling enzyme system counterscreen, AmpLite Red fluorescence; AID 2472; hit rate 0.67% among 290,000; activity change, negative = inhibition, % at 58.2 µM, hits read low; in the data active means activity change below about -30%
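Counterscreen lacking aldolase: glyceraldehyde-3-phosphate coupling-enzyme reagent preincubated 10 min at RT with compound (at 57.5 uM final), then substrate/coupling system with AmpLite Red added; fluorescence read at 525/598 nm after 20 min RT.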
Active calls of the source: *; ? = inconclusive; nt = not tested or not shown; ! = not confirmed by another sample; [ ] = remark or other dose. Rows were chosen to be rich in hits. Some 11% of all compounds tested hit in one or more screens of this group. Unless noted, the call rests on the fitted dose curve; in most records, active means well fitted curve in the direction sought with a large enough effect; inconclusive means small, poorly fitted or top-dose-only effect, or another doubt; inactive means no such curve, though single readings can be large; an effect the other way counts as inactive or inconclusive. Unless noted, on the % scale 0 is the no-effect control and ±100 the full control effect.

SMILES	Tau fibril FP	Sfp PPTase inh	Tau fluor cs	G9a block	Tau ThT inhib	FBPA coupling cs
COc1cccc([C@@H]2Nc3ccc(C(=O)O)cc3[C@@H]3C=CC[C@@H]32)c1OC	0%	nt	1%	?	0%	nt
COc1ccc(C(C)n2c(C)c3c(C)nnc(C)c3c2C)cc1 (stereo not drawn)	-5%	-16%	-7%	?	?	-18
N#C/C(=C(/O)c1ccc(-c2cccc([N+](=O)[O-])c2)o1)c1nc2ccccc2s1	10%	35µM*	?	45µM*	6.3µM*	-2
Cc1ccc(-c2noc(CCC(=O)NCc3ccco3)n2)cc1	5%	56µM*	-6%	?	-7%	5
CNc1c(NC(=O)c2cc(OC)cc(OC)c2)c(=O)oc2ccccc12	0%	nt	3%	15%[59 µM]	3%	nt
Cc1ccc(-c2nc3ccccn3c2Nc2ccc3c(c2)OCCO3)o1	2%	nt	?	13µM*	?	nt
CCCCNC(=O)CNC(=S)N(Cc1ccc(C)cc1)Cc1ccco1	5%	56µM*	-19%	28µM*	-16%	1
O=C(NNc1ccccc1[N+](=O)[O-])Nc1ccccc1	-4%	-2%	-22%	?	?	1
CCc1ccc(NC(=O)CC(c2cc(OC)c(OC)c(OC)c2)N2Cc3ccccc3C2=O)cc1 (stereo not drawn)	3%	nt	-5%	1%[59 µM]	8%	nt
CCc1cccc(CC)c1NC(=O)Cn1nnc2sc3c(c2c1=O)CCCC3	5%	nt	1%	17%[59 µM]	-1%	nt
CCOC(=O)C1CCCN(C(=O)c2ccc3c(c2)N(Cc2ccccc2F)C(=O)c2ccccc2S3=O)C1 (stereo not drawn)	-1%	nt	-14%	-4%[59 µM]	-9%	nt
COc1ccc(Cl)cc1-c1n[nH]c(=S)n1C	3%	-2%	-6%	7.9µM*	0%	0
Nc1ccc2c(c1)-c1ccccc1S(=O)(=O)N2	?	-16%	?	32µM*	?	-17
COc1ccc(/C=C2/Sc3ccc(C(=O)NCCCN4CCOCC4)cc3NC2=O)cc1OC	nt	-3%	nt	?	nt	-3
COc1ccc(CNC(=O)Cn2ncc3c(=O)oc4ccc(C)cc4c32)c(OC)c1	-12%	nt	-17%	5%[59 µM]	1%	nt
Cc1cc(C)n(CCCNCC(O)c2ccccc2)n1 (stereo not drawn)	-5%	-18%	-8%	22µM*	-8%	0
CC(=O)NC1=NC(=O)/C(=C/c2cc(C)n(-c3ccc(NC(C)=O)cc3)c2C)S1	12%	45µM*	?	?	?	2
Cc1cccc(-c2noc(CNC(=O)c3ccoc3C)n2)c1	nt	32µM*	nt	15%	nt	nt
CCc1ccccc1NC(=O)CSc1nc2c(oc3ccccc32)c(=O)n1C	-10%	nt	2%	-31%[59 µM]	-3%	nt
Cc1ccc(-c2csc3nc(C)n(N)c(=O)c23)o1	2%	-7%	-9%	-36%[59 µM]	?	-3
Cc1nc(S/C(=C\c2ccc(-c3ccc(C(=O)O)c(Cl)c3)o2)C(=O)O)n[nH]1	-4%	6.3µM*	-7%	4µM*	?	-1
COc1ccc(-n2nc(C(=O)NCC(=O)NCCC3=CCCCC3)c3ccccc3c2=O)cc1OC	nt	6%	nt	50µM*	nt	0
C/C(=C\c1cccc(Br)c1)C(=O)c1c(C)cc(C)[nH]c1=O	nt	8%	nt	17%[2.33 µM]	nt	3
O=C(CSc1nnc2sc3ccccc3n12)c1ccco1	4%	-6%	-3%	10µM*	-22%	-1
Cc1ccc(-n2c(=O)cc(N3CCN(C(=O)c4ccco4)CC3)[nH]c2=O)cc1	6%	-22%	0%	45µM*	-13%	0
SMILES	Tau fibril FP	Sfp PPTase inh	Tau fluor cs	G9a block	Tau ThT inhib	FBPA coupling cs
NC(=O)Cn1c(=O)n(C2CCCCC2)c(=O)c2c3c(sc21)CCCCC3	?	50µM*	-11%	9%	4%	-1
O=C(NCc1ccccc1)C1CCN(c2nc(-c3ccccc3)nc3c2CCC3)CC1	nt	?	nt	24%	nt	nt
CCOc1ccccc1CNC(=O)Cn1cc2c(n1)-c1c(oc(C(=O)N3CCCC3)c1C)CC2	0%	nt	-4%	?	-7%	nt
Cc1cc(/C=N/n2cnnc2)c(C)n1-c1ccc(OCc2ccccc2F)cc1	2%	-17%	-19%	?	?	-4
COc1ccc(NC(=O)C2CCN(S(C)(=O)=O)CC2)c(OC)c1	nt	4%	nt	89µM*	nt	0
Nn1c(=S)[nH]nc(Cc2ccc(O)cc2)c1=O	0%	16µM*	1%	?	-11%	-3
COCCCN(C(=S)Nc1c(C)cc(C)cc1C)C(C)c1ccccn1 (stereo not drawn)	-15%	22µM*	-6%	40µM*	-8%	1
CC(C)N1C(=O)CC(Nc2cccc3cccc(N)c23)C1=O (stereo not drawn)	-4%	-11%	?	45µM*	?	-30
CC(C)c1cccc(C(C)C)c1NC(=O)COC(=O)[C@H](C)NC(N)=O	-3%	14%	0%	44%	-3%	-2
CCn1c(C)c(C2=CCN(S(=O)(=O)c3ccccc3)CC2)c2ccccc21	6%	-14%	-24%	40µM*	-11%	2
COc1ccc(C)cc1NC(=O)Cn1cc(S(=O)(=O)Cc2ccccc2Cl)c2ccccc21	-4%	nt	?	-25%[59 µM]	0%	nt
O=S(=O)(c1cccc(-c2n[nH]c(=S)o2)c1)N1CCOCC1	-6%	25µM*	-3%	14µM*	-3%	6
O=S(=O)(Nc1ccc(N2CCCCC2)cc1)c1ccccc1F	2%	0%	?	40µM*	?	-5
CC(=O)Nc1nnc(SCc2ccc(C(=O)Nc3ccccc3F)cc2)s1	-12%	-4%	-13%	45µM*	-11%	-1
C=CCSC1=C(C#N)C(c2ccccc2OCC)C(C#N)C(=O)N1 (stereo not drawn)	-9%	35µM*	-10%	45µM*	-16%	6
Cc1ccc(/C=N/n2c(C3CCCCC3)n[nH]c2=S)s1	6%	5%	-5%	8.9µM*	-3%	2
O=C1C(=O)N(C2CCN(C(=O)c3ccc(Cl)cc3)CC2)CCN1Cc1ccc(F)cc1	6%	nt	0%	4%[59 µM]	-4%	nt
CC(C)(C)c1ccc(C(=O)NCCC(=O)N2CCC3(CC2)NCCc2[nH]cnc23)cc1	nt	11%	nt	?	nt	3
CCN(CC(=O)Nc1ccc(NC(C)=O)cc1)C(=O)/C=C/c1cn(Cc2ccccc2)nc1-c1cccnc1	nt	nt	nt	14µM*	nt	nt
Cc1cn2c(=O)cc(COC(=O)COc3ccccc3C)nc2s1	-8%	nt	-12%	0%[59 µM]	-12%	nt
CC(C)(C)NCCCCOc1ccccc1F	-2%	13%	-7%	-26%[12.7 µM]	-1%	2
O=C(O)c1cc(N/N=C/c2ccc3c(c2)OCCO3)ccc1Cl	1%	9%	-10%	?	?	0
